# Results from PubChem BioAssay (EPA / NIEHS).
# Some structures have more than one record in an assay (separate samples or runs), and their calls can disagree. Active and inactive are the calls of the source. How the source made its calls: active means hit-call score of the fitted dose curve at least 0.9, where 1 is the maximum; inactive means score below 0.9.
# Assay: ATG_CRE_CIS: Attagene CIS-FACTORIAL HepG2 Assay for human cAMP Responsive Element (CRE) binding protein 3 (AID 2282926)
# Conditions: HepG2 CRE cis-reporter, Attagene multiplexed mRNA; actives raise or lower the signal
# Procedure: ATG_CIS is a cell-based, multiplexed-readout assay that uses HepG2, a human liver cell line, with measurements taken at 24 hours after chemical dosing in a 24-well plate.ATG_CRE_CIS is one of 52 assay component(s) measured or calculated from the ATG_CIS assay. It is designed to make measurements of mRNA induction, a form of inducible reporter, as detected with fluorescence intensity signals by Reverse transcription polymerase chain reaction (RT-PCR) and Capillary electrophoresis technology.Data from the assay component ATG_CRE_CIS was analyzed into 1 assay endpoint. This assay endpoint, ATG_CRE_CIS, was analyzed with bidirectional fitting relative to DMSO as the negative control and baseline of activity. Using a type of inducible reporter, measures of mRNA for gain or loss-of-signal activity can be used to understand the reporter gene at the transcription factor-level as they relate to the gene CREB3. Furthermore, this assay endpoint can be referred to as a primary readout, because this assay has produced multiple assay endpoints where this one serves a reporter gene function. To generalize the intended target to other relatable targets, this assay endpoint is annotated to the dna binding intended target family, where the subfamily is basic leucine zipper.
# Human liver HepG2 cells are transiently transfected with multiple reporter transcription units (MRTUs) in 6-well plates using FuGene 6 reagent (Roche; 3 ml FuGene/1 mg DNA). The MRTU constructs are regulated by a cis-regulating element (promoter). […] A major difference between the CIS and TRANS system is that in CIS activities of endogenous TFs are measured, whereas the TRANS assay evaluates changes in activities of exogenous, chimeric NR-Gal4 proteins. […] At the end of 24 hour incubation, total RNA was isolated using TriZol reagent (Invitrogen). The isolated RNA is then reverse-transcribed using oligo(dT) primer and Mo-MLV reverse transcriptase (Invitrogen) with DNAse I (Ambion) treatment for 30 min. The one-tenth of the produced cDNA was amplified by PCR using Taq DNA polymerase (Invitrogen) and two reporter sequence-specific primers. The PCR products were fluorescently labeled by primer extension with 6-arboxyfluorescein (6-FAM) 5'-labeled reporter sequence-specific primer (2 min at 95 C, 20 s at 68 C and 10 min at 72 C) and these products were digested with 5U of HpaI (New England Biolabs) for 2h at 37 C. The fragments were purified using Qiaquick PCR columns (Qiagen), analyzed on an ABI 3130xL genetic analyzer (Applied Biosystems) with peak positions identified by using a set of X-rhodamine (ROX)-labeled MapMarker1000 molecular weight standards (BioVentures). The raw capillary electrophoresis data was processed using Attagraph software (Attagene).
Structure (SMILES),outcome,AC50
CC(C)(OO)c1ccccc1,inactive,–
CCCCCCCCSC(=O)Oc1cc(Cl)nnc1-c1ccccc1,inactive,–
C=C(C)C(=O)[O][Sn]([CH2]CCC)([CH2]CCC)[CH2]CCC,inactive,–
CC1(C)CCC(Cc2ccc(Cl)cc2)C1(O)Cn1cncn1 (stereo not given),inactive,–
O=[N+]([O-])c1ccc2c3c(cccc13)CC2,inactive,–
CNC(=O)O/N=C/C(C)(C)S(C)=O (stereo not given),inactive,–
COc1ccc(C=O)cc1,inactive,–
CN(C)P(=O)(N(C)C)N(C)C,inactive,–
Clc1ccc(COC(Cn2ccnc2)c2ccc(Cl)cc2Cl)cc1 (stereo not given),inactive,–
COP(=O)(OC)OC,inactive,–
Clc1nc(Cl)nc(Cl)n1,inactive,–
N#CCCO,inactive,–
O=C1CCCN1,inactive,–
CCSC(C)CC1CC(=O)C(C(CC)=NOC/C=C/Cl)=C(O)C1 (stereo not given),inactive,–
CCOP(=S)(OCC)Oc1nc(Cl)c(Cl)cc1Cl,inactive,–
Nc1ccc(Cl)cc1C(=O)c1ccccc1,inactive,–
C[C@@H](Oc1ccc(Cl)cc1Cl)C(=O)O,inactive,–
C[C@@H]1C[C@@H]([C@H](O)CC2CC(=O)NC(=O)C2)C(=O)[C@@H](C)C1,inactive,11.1 µM (active)
O=C/C=C/c1ccccc1,inactive,–
Oc1ccc(-c2ccccc2)cc1,inactive,–

Structure (SMILES),outcome,AC50
Nc1ccc(N=Nc2ccc(-c3ccc(N=Nc4c(S(=O)(=O)O)cc5cc(S(=O)(=O)O)c(N=Nc6ccccc6)c(O)c5c4N)cc3)cc2)c(N)c1,inactive,–
CCC(C)c1cccc(C(C)CC)c1O (stereo not given),inactive,–
CN(CCCC(=O)c1cccnc1)N=O,inactive,–
CCOC(=O)Nc1cccc(OC(=O)Nc2ccccc2)c1,inactive,–
O=C(O)C(Cl)(Cl)Cl,inactive,–
C[C@]12CC[C@H](O)CC1=CC[C@@H]1[C@@H]2CC[C@]2(C)C(=O)CC[C@@H]12,inactive,–
ClC1=C(Cl)[C@]2(Cl)[C@H]3[C@H]([C@H]4C=C[C@H]3C4)[C@@]1(Cl)C2(Cl)Cl,inactive,–
CN(C)N=O,inactive,–
OCC(O)CCl (stereo not given),inactive,–
CCCCCCCCCl,inactive,–
Cc1ccccc1N,inactive,–
BrCCBr,inactive,–
N#Cc1ccccn1,inactive,–
C(=NC1CCCCC1)=NC1CCCCC1,inactive,–
Cn1sc(Cl)cc1=O,inactive,–
O=Cc1cccc(Oc2ccccc2)c1,inactive,–
Clc1ccc(C2(Cn3cncn3)CC(Br)CO2)c(Cl)c1 (stereo not given),inactive,–
COC[C@H](C)N(C(=O)CCl)c1c(C)csc1C,inactive,–
c1cc[c]([Hg][c]2ccccc2)cc1,–,22.6 µM (active)
